Results from PubChem BioAssay AID720511 (Broad Institute, 2013).
Hit rate of the full screen: of about 350,000 compounds, about 1,300 (0.37%) were called active.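 The calls were made as follows: active = mean added fluorescence quench of at least 8% versus neutral control, with both replicates also reaching 8%; inconclusive = only one of the mean or replicate conditions met; inactive = mean below 8% and not both replicates reaching 8%.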 The full list was thinned out, with actives kept by preference.

assay: F508del CFTR correction, initial screen, CFBE line, single point (AID 720511); conditions: CFBE cells, YFP halide quenching, at 7.58 µM, stronger effect = higher value, % fluorescence drop versus neutral controls, stimulated with forskolin plus potentiator P3;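 also: cells transiently co-express mutant CFTR-F508del with the halide-sensitive YFP; corrector assay measuring rescue of mutant channel to the surface after 24 h compound exposure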

Activity (quench increase), inactive:
CNC[C@H]1Oc2ccc(NC(=O)Nc3ccc(F)cc3)cc2C(=O)N([C@@H](C)CO)C[C@@H]1C 2.71%
COc1ccc(/C=C2\N=C3CCCN3C2=O)cc1 -1.7%
Cc1ccc(S(=O)(=O)Nc2ccc3c(c2)C(=O)N([C@@H](C)CO)C[C@@H](C)[C@H](CN(C)Cc2ccncc2)O3)cc1 -0.494%
C[C@@H]1CCCCO[C@H](CN(C)Cc2ccc(Cl)c(Cl)c2)[C@@H](C)CN([C@@H](C)CO)C(=O)c2cc(NC(=O)Nc3ccccc3)ccc2O1 0.025%
COc1ccc(CNC(=O)COC(=O)c2ccc(C)c(S(=O)(=O)N3CCOCC3)c2)cc1OC -3.23%
Cc1ccc(C(=O)OCC(=O)N2CC(C)CC(C)C2)cc1S(=O)(=O)N1CCCCC1 (centres undefined) 0.347%
Cc1cc(C)c(C#N)c(Nc2cccc(Br)c2)n1 -5.44%
C[C@H]1CN([C@@H](C)CO)C(=O)c2ccccc2-c2ccccc2CO[C@@H]1CN(C)C(=O)CCN(C)C -0.09%
O=C(Nc1ccc(F)cc1)N[C@H]1CC[C@H](CCn2cc(C3(O)CCCC3)nn2)O[C@@H]1CO 0.048%
O=C(NNC(=O)C(O)c1ccccc1)NC1CCCCC1 (centres undefined) -1.37%
CC(C)c1cc(C(=O)NC2CCCCCC2)c2ccccc2n1 0.503%
CNC[C@H]1OCCCC[C@@H](C)Oc2ccc(NC(=O)Cc3ccccc3)cc2C(=O)N([C@H](C)CO)C[C@@H]1C -0.325%
CCCNC(=O)N(C)C[C@@H]1Oc2ncc(-c3cccc(C#N)c3)cc2C(=O)N([C@@H](C)CO)C[C@@H]1C 0.957%
O=C(c1cnccn1)N1CC[C@@H]2[C@H](CO)Nc3ccc(-c4cccc(F)c4)cc3[C@@H]21 2.08%
CCOC(=O)C1CCCN(C(=O)c2ccc(C)c(F)c2)CC1 (centres undefined) 0.23%
CCNC(=O)C1CCCN(C(=O)c2ccc(OC)cc2OC)CC1 (centres undefined) -1.31%
CCCNC(=O)N1[C@H](CO)[C@@H]2c3ccccc3N(C(=O)C3CCOCC3)C[C@@H]21 2.24%
COc1ccc(NC(=O)N(C)C[C@@H]2OCCCC[C@@H](C)Oc3ccc(NS(=O)(=O)c4cn(C)cn4)cc3C(=O)N([C@@H](C)CO)C[C@H]2C)cc1 0.433%
Cn1cc(C(=O)c2ccc(Cl)cc2Cl)cc1C(=O)NN -2.38%
CC(C)(C)NC(=O)NC(=O)COC(=O)Cc1ccc(Cl)cc1Cl 1.27%
C[C@H]1CN([C@@H](C)CO)C(=O)c2cc(C#CC(C)(C)O)cnc2O[C@H]1CN(C)C(=O)CC1CC1 0.266%
COc1ccc(CN(C)C[C@@H]2OCCCC[C@@H](C)Oc3ccc(NC(=O)Nc4ccc(OC)cc4)cc3C(=O)N([C@@H](C)CO)C[C@@H]2C)cc1 -0.139%
COc1ccc(NC(=O)N(C)C[C@H]2Oc3cc(C#CCN(C)C)ccc3S(=O)(=O)N([C@@H](C)CO)C[C@@H]2C)cc1 -0.575%
Cc1ccc(Cl)c(OCC(=O)N2CCc3ccccc3C2)c1 0.464%
C[C@@H]1CCCCO[C@@H](CN(C)CC2CC2)[C@@H](C)CN([C@H](C)CO)C(=O)c2cc(NC(=O)Nc3cccc4ccccc34)ccc2O1 -0.347%
Cc1ccc(NC(=O)CN(C)CC(=O)Nc2cccc(F)c2)cc1[N+](=O)[O-] 1.68%
C[C@H]1CN([C@@H](C)CO)C(=O)c2cc(/C=C/c3ccccc3)cnc2O[C@@H]1CN(C)C(=O)c1ccc(F)cc1 -2.58%
COc1ccc(NC(=O)N(C)C[C@H]2OCCCC[C@@H](C)Oc3ccc(NS(=O)(=O)c4ccc(F)cc4)cc3C(=O)N([C@H](C)CO)C[C@H]2C)cc1 3.43%
CO[C@H]1CN(C)C(=O)c2cc(NC(C)=O)ccc2OC[C@H](C)N(C(=O)C2CC2)C[C@H]1C 4.09%
C[C@@H]1CCCCO[C@H](CN(C)C(=O)Nc2ccc3c(c2)OCO3)[C@@H](C)CN([C@@H](C)CO)C(=O)c2cc(NC(=O)CCC(F)(F)F)ccc2O1 2.41%
CCOC(=O)C1CSCCS(=O)(=O)N1Cc1ccc(Cl)cc1 (centres undefined) -1.25%
CCCN1[C@H](C(=O)N2CCCCC2)[C@@H](CO)[C@@H]2Cn3c(ccc(-c4ccccc4F)c3=O)[C@@H]21 1.6%
COc1ccc(-c2cn(CC[C@@H]3CC[C@@H](NS(=O)(=O)c4ccccc4C)[C@H](CO)O3)nn2)cc1 2.94%
COc1ccc(C(C)(O)c2nc(-c3ccc(C)c(C)c3)cs2)cc1 (centres undefined) 0.543%
CCCC(=O)Nc1ccc2c(c1)OC[C@H](C)N(S(=O)(=O)c1cn(C)cn1)C[C@@H](C)[C@H](OC)CN(C)C2=O -4.43%
CS(=O)(=O)Nc1ccc2c(c1)[C@H]1C[C@H](CC(=O)NCc3ccc(Oc4ccccc4)cc3)O[C@H](CO)[C@H]1O2 4.1%
CC(=O)NC[C@H]1[C@@H](c2ccc(C#CC(C)C)cc2)[C@@H](CO)N1Cc1ccccn1 -0.601%
CC(=O)N(C)C[C@H]1Oc2ncc(-c3cccc(F)c3)cc2C(=O)N([C@@H](C)CO)C[C@H]1C -3.71%

Activity (quench increase), active:
CCc1cc(-c2nnn(CCC3COCCO3)c2CC)ccc1-c1cn(Cc2ccc3ccccc3c2)nn1 (centres undefined) 8.99%
Cc1ccc(C(=O)OCC(=O)NCc2cc(C)c(O)c(C)c2)cc1S(=O)(=O)N1CCCCC1 9.62%
Cc1cc(Nc2ccc(Br)cc2)nc2ccccc12 10.3%
Cc1nc(/N=C(\N)NC(=O)NC2CCCCC2)nc2ccccc12 12.3%
CCNC(=O)C1CCCN(C(=O)c2cc(F)ccc2C)CC1 (centres undefined) 10%
CC(C)(C)c1cc(C(=O)NN)n(Cc2ccc(Cl)cc2Cl)n1 8.63%
CCOc1ccc(-c2cc(C(=O)N/N=C/c3ccc(O)cc3)c3ccccc3n2)cc1 12.2%
COc1ccc2[nH]c3c(C)c4cc[n+](C)cc4c(C)c3c2c1 12.8%
COc1ccc(-c2c(C)cc3oc(=O)cc(-c4ccccc4)c3c2C)cc1OC 9.4%
O=S(=O)(Cc1ccc(Cl)cc1Cl)c1ccc(Cl)cc1 12.1%
Oc1ccc2ccccc2c1N=Nc1nccs1 13.5%
